Source: ChEMBL document CHEMBL2218924, “A broad activity screen in support of a chemogenomic map for kinase signalling research and drug discovery” (Biochem J, 2013)

Legend:
[1] = target: T1, Ephrin type-A receptor 3 (Homo sapiens) (UniProt P29320); conditions: at 10 µM
T1 sequence (whole entry): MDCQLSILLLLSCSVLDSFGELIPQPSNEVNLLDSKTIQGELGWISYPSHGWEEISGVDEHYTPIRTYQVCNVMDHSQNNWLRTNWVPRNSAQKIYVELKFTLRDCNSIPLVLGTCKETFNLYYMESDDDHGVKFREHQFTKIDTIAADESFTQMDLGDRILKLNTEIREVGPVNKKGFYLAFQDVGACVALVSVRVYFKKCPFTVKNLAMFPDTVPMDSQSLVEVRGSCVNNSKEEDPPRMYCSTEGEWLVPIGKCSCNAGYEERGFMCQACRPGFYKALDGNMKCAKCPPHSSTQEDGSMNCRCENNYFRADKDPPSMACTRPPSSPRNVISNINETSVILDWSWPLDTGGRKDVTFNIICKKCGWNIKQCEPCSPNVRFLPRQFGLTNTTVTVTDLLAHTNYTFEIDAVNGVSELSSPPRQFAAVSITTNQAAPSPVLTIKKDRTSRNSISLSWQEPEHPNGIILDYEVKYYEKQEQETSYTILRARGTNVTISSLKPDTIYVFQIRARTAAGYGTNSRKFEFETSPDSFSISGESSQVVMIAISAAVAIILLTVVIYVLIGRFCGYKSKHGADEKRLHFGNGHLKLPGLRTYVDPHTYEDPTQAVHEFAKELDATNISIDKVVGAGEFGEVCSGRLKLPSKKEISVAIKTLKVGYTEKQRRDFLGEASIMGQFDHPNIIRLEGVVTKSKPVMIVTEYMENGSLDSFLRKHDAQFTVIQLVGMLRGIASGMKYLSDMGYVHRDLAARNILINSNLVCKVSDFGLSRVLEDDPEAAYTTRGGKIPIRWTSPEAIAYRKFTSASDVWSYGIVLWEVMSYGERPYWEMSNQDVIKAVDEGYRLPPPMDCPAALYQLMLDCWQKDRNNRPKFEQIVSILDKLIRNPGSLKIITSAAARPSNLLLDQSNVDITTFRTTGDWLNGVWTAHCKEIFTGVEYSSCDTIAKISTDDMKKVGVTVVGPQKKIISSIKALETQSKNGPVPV

[2] = target: Ephrin type-A receptor 4 (Homo sapiens) (UniProt P54764); conditions: at 1 µM
[3] = target: Ephrin type-A receptor 4 (Homo sapiens) (UniProt P54764); conditions: at 10 µM
[4] = target: Ephrin type-A receptor 5 (Homo sapiens) (UniProt P54756); conditions: at 1 µM
[5] = target: Ephrin type-A receptor 5 (Homo sapiens) (UniProt P54756); conditions: at 10 µM
[6] = target: Ephrin type-A receptor 7 (Homo sapiens) (UniProt Q15375); conditions: at 1 µM
[7] = target: Ephrin type-A receptor 7 (Homo sapiens) (UniProt Q15375); conditions: at 10 µM
[8] = target: T2, Ephrin type-A receptor 8 (Homo sapiens) (UniProt P29322); conditions: at 1 µM
T2 sequence (whole entry): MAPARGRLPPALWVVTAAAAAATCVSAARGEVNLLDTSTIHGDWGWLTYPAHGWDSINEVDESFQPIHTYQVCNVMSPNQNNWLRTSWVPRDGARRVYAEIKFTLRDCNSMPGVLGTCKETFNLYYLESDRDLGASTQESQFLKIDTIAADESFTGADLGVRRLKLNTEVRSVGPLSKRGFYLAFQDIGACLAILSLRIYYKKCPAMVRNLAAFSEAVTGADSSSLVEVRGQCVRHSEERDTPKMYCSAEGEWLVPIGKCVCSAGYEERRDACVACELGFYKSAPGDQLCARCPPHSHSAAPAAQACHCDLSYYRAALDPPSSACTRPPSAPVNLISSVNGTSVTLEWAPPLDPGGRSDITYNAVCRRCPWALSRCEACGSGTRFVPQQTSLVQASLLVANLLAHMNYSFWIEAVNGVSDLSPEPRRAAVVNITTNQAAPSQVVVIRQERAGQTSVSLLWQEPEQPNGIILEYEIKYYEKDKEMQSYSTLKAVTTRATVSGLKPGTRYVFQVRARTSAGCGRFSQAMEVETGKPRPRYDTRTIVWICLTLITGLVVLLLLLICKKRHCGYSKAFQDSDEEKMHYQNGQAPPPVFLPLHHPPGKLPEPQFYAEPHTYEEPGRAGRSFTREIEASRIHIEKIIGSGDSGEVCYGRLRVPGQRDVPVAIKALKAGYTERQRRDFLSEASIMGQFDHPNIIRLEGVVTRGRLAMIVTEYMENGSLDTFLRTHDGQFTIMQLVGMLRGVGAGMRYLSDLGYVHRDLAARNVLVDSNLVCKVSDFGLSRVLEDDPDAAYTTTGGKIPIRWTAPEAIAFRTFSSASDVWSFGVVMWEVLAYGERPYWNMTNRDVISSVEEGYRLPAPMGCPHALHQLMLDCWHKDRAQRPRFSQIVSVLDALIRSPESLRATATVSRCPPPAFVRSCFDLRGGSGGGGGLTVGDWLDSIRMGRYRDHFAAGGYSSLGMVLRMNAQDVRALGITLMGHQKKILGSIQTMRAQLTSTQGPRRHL

[9] = target: T2, Ephrin type-A receptor 8 (Homo sapiens); conditions: at 10 µM
[10] = target: T3, Ephrin type-B receptor 1 (Homo sapiens) (UniProt P54762); conditions: at 1 µM
T3 sequence (whole entry): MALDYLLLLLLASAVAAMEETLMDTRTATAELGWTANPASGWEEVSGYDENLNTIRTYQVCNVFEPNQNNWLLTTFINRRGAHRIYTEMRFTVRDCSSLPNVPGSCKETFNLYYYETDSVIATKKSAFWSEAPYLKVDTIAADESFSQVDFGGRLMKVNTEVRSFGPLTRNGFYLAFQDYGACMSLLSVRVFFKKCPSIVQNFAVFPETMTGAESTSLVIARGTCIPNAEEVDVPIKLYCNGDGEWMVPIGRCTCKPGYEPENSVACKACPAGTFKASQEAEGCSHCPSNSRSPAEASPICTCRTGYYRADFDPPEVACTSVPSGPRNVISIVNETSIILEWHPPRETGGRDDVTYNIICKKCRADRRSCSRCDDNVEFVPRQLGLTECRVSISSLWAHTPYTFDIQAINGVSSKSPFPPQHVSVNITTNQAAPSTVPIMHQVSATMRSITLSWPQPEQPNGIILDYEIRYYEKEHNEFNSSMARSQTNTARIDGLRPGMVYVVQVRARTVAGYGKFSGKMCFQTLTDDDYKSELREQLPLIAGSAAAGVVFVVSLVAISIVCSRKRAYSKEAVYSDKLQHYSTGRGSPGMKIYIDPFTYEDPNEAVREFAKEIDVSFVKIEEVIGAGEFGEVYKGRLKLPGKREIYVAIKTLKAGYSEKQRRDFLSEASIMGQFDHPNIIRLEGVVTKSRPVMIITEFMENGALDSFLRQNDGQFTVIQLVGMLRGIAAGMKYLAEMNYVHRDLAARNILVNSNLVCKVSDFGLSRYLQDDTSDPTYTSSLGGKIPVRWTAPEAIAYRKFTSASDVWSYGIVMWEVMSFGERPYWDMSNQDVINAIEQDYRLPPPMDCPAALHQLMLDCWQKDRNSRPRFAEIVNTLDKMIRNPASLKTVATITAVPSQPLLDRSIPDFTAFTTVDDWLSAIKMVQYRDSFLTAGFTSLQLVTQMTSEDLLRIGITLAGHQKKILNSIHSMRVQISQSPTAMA

Ephrin type-A receptor 5 (Homo sapiens), sequence (P54756 whole entry): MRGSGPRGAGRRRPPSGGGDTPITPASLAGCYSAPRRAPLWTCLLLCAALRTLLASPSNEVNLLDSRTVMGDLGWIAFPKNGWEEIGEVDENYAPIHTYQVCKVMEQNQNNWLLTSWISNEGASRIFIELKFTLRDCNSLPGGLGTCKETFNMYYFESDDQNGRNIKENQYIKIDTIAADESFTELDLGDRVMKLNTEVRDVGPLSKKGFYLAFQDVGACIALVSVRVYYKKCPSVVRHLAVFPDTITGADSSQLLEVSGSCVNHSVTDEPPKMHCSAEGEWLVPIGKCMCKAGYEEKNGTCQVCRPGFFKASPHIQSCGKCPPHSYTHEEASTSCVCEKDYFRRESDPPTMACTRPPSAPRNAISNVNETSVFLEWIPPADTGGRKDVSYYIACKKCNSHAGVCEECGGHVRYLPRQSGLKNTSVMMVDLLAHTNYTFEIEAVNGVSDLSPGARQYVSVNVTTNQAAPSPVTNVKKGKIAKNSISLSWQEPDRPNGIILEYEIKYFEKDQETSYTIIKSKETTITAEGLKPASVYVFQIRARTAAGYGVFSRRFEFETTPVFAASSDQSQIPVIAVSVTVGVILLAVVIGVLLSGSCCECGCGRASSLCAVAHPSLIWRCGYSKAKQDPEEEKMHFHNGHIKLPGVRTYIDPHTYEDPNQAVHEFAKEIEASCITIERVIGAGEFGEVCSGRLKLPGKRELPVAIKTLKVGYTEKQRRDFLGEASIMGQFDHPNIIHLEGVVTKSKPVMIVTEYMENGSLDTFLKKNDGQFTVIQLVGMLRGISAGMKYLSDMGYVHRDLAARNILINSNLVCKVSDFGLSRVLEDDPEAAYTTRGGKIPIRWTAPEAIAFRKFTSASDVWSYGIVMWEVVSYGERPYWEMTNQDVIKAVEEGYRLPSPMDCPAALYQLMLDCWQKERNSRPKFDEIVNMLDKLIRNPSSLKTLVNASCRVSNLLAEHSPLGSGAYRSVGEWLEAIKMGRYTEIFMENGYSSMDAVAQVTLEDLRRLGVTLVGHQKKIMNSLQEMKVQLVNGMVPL
Ephrin type-A receptor 7 (Homo sapiens), sequence (Q15375 28-998 limits assumed): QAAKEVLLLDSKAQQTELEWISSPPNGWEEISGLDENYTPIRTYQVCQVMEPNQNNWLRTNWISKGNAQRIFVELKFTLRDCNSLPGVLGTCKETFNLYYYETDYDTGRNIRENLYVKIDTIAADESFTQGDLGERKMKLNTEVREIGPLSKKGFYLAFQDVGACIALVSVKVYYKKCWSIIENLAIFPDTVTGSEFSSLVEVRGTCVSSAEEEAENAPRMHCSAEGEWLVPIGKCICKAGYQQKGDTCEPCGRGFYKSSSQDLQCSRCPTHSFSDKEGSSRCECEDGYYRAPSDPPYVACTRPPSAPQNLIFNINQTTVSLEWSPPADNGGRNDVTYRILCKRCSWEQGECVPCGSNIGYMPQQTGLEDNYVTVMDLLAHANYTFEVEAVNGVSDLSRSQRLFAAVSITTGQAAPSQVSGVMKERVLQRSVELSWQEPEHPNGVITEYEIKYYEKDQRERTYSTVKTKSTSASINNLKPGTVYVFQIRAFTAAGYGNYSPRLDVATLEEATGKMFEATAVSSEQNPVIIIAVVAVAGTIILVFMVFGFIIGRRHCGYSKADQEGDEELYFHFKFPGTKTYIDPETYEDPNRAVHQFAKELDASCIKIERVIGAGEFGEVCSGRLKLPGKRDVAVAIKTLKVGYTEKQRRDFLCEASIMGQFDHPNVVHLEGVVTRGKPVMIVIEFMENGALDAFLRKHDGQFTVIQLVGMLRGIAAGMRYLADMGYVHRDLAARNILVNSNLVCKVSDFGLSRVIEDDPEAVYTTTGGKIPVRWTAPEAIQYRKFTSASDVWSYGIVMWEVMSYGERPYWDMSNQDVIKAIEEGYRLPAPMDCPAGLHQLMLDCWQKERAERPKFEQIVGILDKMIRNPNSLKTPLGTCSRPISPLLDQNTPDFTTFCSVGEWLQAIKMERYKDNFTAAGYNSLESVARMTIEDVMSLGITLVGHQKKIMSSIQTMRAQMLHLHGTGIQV
Ephrin type-A receptor 4 (Homo sapiens), sequence (P54764 whole entry): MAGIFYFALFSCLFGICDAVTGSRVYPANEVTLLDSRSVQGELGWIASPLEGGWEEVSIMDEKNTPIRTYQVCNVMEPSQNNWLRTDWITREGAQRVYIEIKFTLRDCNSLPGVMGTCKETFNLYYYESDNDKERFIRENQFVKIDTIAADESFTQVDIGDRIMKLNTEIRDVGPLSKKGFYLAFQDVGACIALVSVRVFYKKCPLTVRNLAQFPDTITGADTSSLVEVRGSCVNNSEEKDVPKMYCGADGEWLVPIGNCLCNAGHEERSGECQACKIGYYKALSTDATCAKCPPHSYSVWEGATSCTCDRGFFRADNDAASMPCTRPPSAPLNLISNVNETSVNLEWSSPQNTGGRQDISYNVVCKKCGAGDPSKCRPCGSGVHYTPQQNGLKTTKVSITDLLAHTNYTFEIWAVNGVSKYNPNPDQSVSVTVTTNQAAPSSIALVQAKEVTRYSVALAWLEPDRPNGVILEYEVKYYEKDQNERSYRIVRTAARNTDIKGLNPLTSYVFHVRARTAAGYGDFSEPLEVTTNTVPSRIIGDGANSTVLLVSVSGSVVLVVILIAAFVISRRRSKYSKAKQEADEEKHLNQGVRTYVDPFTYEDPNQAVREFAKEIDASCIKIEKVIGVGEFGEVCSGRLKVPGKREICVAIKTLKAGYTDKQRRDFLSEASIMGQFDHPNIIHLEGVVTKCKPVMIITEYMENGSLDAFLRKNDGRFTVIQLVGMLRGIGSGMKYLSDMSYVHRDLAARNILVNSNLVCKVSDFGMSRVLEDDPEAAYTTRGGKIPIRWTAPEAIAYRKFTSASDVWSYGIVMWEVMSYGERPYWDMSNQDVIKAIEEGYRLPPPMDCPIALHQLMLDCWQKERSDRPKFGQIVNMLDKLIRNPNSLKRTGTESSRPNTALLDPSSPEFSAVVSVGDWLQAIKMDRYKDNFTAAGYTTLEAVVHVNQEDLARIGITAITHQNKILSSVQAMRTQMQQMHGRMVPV

O=c1[nH]c2ccccc2n1C1CCN(Cc2ccc(-c3nc4cc5[nH]cnc5cc4nc3-c3ccccc3)cc2)CC1
residual activity [1]: 76%
residual activity [2]: 112%
residual activity [3]: 81%
residual activity [4]: 114%
residual activity [5]: 99%
residual activity [6]: 97%
residual activity [7]: 93%
residual activity [8]: 108%
residual activity [9]: 104%
residual activity [10]: 93%
